Experimental findings from PubChem BioAssay (Tox21) are described below.

Structures are written as SMILES. Results filed as inconclusive are left out. Where a call stands in place of a potency, no number is given. Activity calls are given as the source filed them. Unless noted, calls come from the whole dose curve.

One test addresses Nuclear receptor ROR-gamma (Homo sapiens) (UniProt P51449). As to the kind of experiment: qHTS assay to identify small molecule antagonists of the retinoid-related orphan receptor gamma (ROR-gamma) signaling pathway (AID 1159521; active = well fitted inhibition curve with a large enough effect in the repeat runs; note: nearly all actives have a fitted effect of over 50% in size; note: potency is the fitted concentration of half-maximal effect). Conditions: Tet-on RORgamma CHO cells, RORE-luciferase, 16 h; series mostly up to 92.4 µM. An outline of the steps: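 Antagonist read-out: drop in luminescence (ONE-Glo) from an RORE-LUC reporter in CHO cells with doxycycline-inducible ROR-gamma; 2 hr compound pretreatment, 1 uM doxycycline, 16 hr incubation at 37 C.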
On to `c1ccc(Nc2ccc(Nc3ccccc3)cc2)cc1`, for which the Potency result was “inactive”. Same read-out and setting: the value for `CCC[CH2][Sn]([CH2]CCC)([O]C(C)=O)[O]C(C)=O` was 0.0692 µM (active).

As for `COc1cnc(OC)n2nc(NS(=O)(=O)c3c(OCC(F)F)cccc3C(F)(F)F)nc12`, the Potency entry was “inactive”. On to `CCN(CC)Cc1nccn1-c1ccc([N+](=O)[O-])cc1C(=O)c1ccccc1Cl`, for which the Potency result was “inactive”. On the same count and under the same terms, the value for `O=C(N[C@@H]1N=C(c2ccccc2F)c2cccc3c2N(CC3)C1=O)c1cc2ccccc2[nH]1` was “inactive”; that for `[C-]1=CC=CC1.[Cl][Zr+2][Cl].c1cc[cH-]c1` was “inactive”; that for `Nc1ccc(Cl)cc1C(=O)c1ccccc1F` was “inactive”. As to `C1=CCC=C1`, the Potency result is “inactive”. For the compound `CCOP(=O)(Sc1ccccc1)Sc1ccccc1`, the Potency entry is “inactive”. Still for that read-out and setting: in the case of `O=[N+]([O-])c1ccc(Cl)c(Cl)c1Cl` it was “inactive”. For the compound `CSC(C)(C)/C=N/O`, the Potency result is “inactive”.

For the compound `CCNS(=O)(=O)C(F)(F)C(F)(F)C(F)(F)C(F)(F)C(F)(F)C(F)(F)C(F)(F)C(F)(F)F`, the Potency entry is “inactive”. Same read-out and setting: in the case of `CCN(CC)CCc1c[nH]c2ccccc12` it was “inactive”; in that of `CNC(=O)O/N=C(\C)C(C)S(C)(=O)=O` (configuration not stated), “inactive”; in that of `Cc1ccc(C)c2ccccc12`, “inactive”. Still for that read-out and setting: the value for `ClSC(Cl)(Cl)Cl` was “inactive”; that for `O=C(Nc1ccc(F)cc1F)c1cccnc1Oc1cccc(C(F)(F)F)c1` was “inactive”.

Turning to `CCC(C)c1cccc(C(C)CC)c1O` (configuration not stated), the Potency entry was “inactive”. Same read-out and setting: in the case of `CCN(CC)CCN1C(=O)CN=C(c2ccccc2F)c2cc(Cl)ccc21` it was “inactive”.

As to `CC#C[C@]1(O)CC[C@H]2[C@@H]3C[C@H](C)C4=CC(=O)CC[C@]4(C)[C@H]3CC[C@@]21C`, the Potency was 26.6 µM (active). The same measure, in the same setting: in the case of `COc1ccc2[nH]cc(CCN(C(C)C)C(C)C)c2c1` it was “inactive”; in that of `CC(C)Br`, “inactive”; in that of `O=[N+]([O-])c1ccccc1-c1ccccc1`, “inactive”. As for `O=c1c2ccccc2c(=O)c2c1cc(Cl)c1[nH]c3c([nH]c12)c(Cl)cc1c(=O)c2ccccc2c(=O)c13`, the Potency result was “inactive”. On the same count and under the same terms, in the case of `CC(C)C(Br)C(=O)NC(N)=O` (configuration not stated) it was “inactive”; in that of `CC[C@]1(O)CC[C@H]2[C@@H]3CCC4=CCCC[C@@H]4[C@H]3CC[C@@]21C`, “inactive”. In the case of `CCC1(CC)C(=O)N=C(O)NC1=O`, the Potency entry was “inactive”. On the same count and under the same terms, in the case of `CC(C)N(C(=O)SC/C(Cl)=C/Cl)C(C)C` it was “inactive”; in that of `NC1CCC(CC2CCC(N)CC2)CC1` (configuration not stated), “inactive”. The same measure, in the same setting: in the case of `C=Cc1cccc(CCl)c1` it was “inactive”.

System in the next test: not listed separately
In words: qHTS assay to identify small molecule agonists of the AP-1 signaling pathway - cell viability counter screen (AID 1159525). Note: nearly all actives have a fitted effect of over 55% in size. Conditions: ME-180 AP-1-bla cells viability, ATP luminescence, 5 h; series mostly up to 76.8 µM. A digest of the protocol: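 Luminescent ATP readout (Cell Titer Glo, 30 min RT), normalised to DMSO and tetra n-octyl ammonium bromide controls. Cells were ME-180 AP-1-bla in 0.5% dialyzed FBS Opti-MEM, with a 5 h, 37 °C compound exposure.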
On the technique in general: qHTS replaces the single test concentration by a dilution series.
`N#Cc1ccc(N(CC(N)=O)CC(F)(F)F)cc1C(F)(F)F`: the Potency entry was “inactive”.

As to `COc1cnc(OC)n2nc(NS(=O)(=O)c3c(OCC(F)F)cccc3C(F)(F)F)nc12`, the Potency entry is “inactive”. Take `O=C(N[C@@H]1N=C(c2ccccc2F)c2cccc3c2N(CC3)C1=O)c1cc2ccccc2[nH]1`: the Potency result is “inactive”. On to `[C-]1=CC=CC1.[Cl][Zr+2][Cl].c1cc[cH-]c1`, for which the Potency result was “inactive”. The same measure, in the same setting: the value for `Nc1ccc(Cl)cc1C(=O)c1ccccc1F` was “inactive”; that for `CCOP(=O)(Sc1ccccc1)Sc1ccccc1` was “inactive”. Same read-out and setting: in the case of `O=S(=O)(O)F` it was “inactive”; in that of `O=[N+]([O-])c1ccc(Cl)c(Cl)c1Cl`, “inactive”. Still for that read-out and setting: in the case of `CSC(C)(C)/C=N/O` it was “inactive”; in that of `CNC(=O)O/N=C(\C)C(C)S(C)(=O)=O` (configuration not stated), “inactive”. In the case of `CC(Cl)CCl` (configuration not stated), the Potency result was “inactive”. Take `Cc1ccc(C)c2ccccc12`: the Potency entry was “inactive”.

With `[O-][Cl+3]([O-])([O-])O`, the Potency entry is “inactive”. Same read-out and setting: the value for `COC(=O)c1ccccc1S(=O)(=O)NC(=O)Nc1nc(C)nc(OC)n1` was “inactive”; that for `CC1CN1` (configuration not stated) was “inactive”. The same measure, in the same setting: in the case of `c1cc[n+]2c(c1)-c1cccc[n+]1CC2` it was “inactive”. For `ClSC(Cl)(Cl)Cl`, the Potency entry was “inactive”. Same read-out and setting: in the case of `O=C(Nc1ccc(F)cc1F)c1cccnc1Oc1cccc(C(F)(F)F)c1` it was “inactive”; in that of `CCN(CC)CCN1C(=O)CN=C(c2ccccc2F)c2cc(Cl)ccc21`, “inactive”. On to `ClCBr`, for which the Potency entry was “inactive”.

As to `CC#C[C@]1(O)CC[C@H]2[C@@H]3C[C@H](C)C4=CC(=O)CC[C@]4(C)[C@H]3CC[C@@]21C`, the Potency entry is “inactive”. With `O=[N+]([O-])c1ccccc1-c1ccccc1`, the Potency result is “inactive”. Same read-out and setting: in the case of `O=c1c2ccccc2c(=O)c2c1cc(Cl)c1[nH]c3c([nH]c12)c(Cl)cc1c(=O)c2ccccc2c(=O)c13` it was “inactive”; in that of `CC[C@]1(O)CC[C@H]2[C@@H]3CCC4=CCCC[C@@H]4[C@H]3CC[C@@]21C`, “inactive”. The same measure, in the same setting: the value for `CCC1(CC)C(=O)N=C(O)NC1=O` was “inactive”; that for `CC(C)NCC(O)c1ccccc1Cl` (configuration not stated) was “inactive”. The same measure, in the same setting: the value for `CC(C)N(C(=O)SC/C(Cl)=C/Cl)C(C)C` was “inactive”.

Regarding `NC1CCC(CC2CCC(N)CC2)CC1` (configuration not stated), the Potency result is “inactive”. Still for that read-out and setting: in the case of `C=Cc1cccc(CCl)c1` it was “inactive”.

System in the next test: not listed separately
In words: qHTS assay to identify small molecule agonists of the AP-1 signaling pathway (AID 1159526). To be noted: ME-180 (cervical carcinoma) AP-1-bla reporter, beta-lactamase FRET ratio, 5 h; series mostly up to 76.8 µM.
`N#Cc1ccc(N(CC(N)=O)CC(F)(F)F)cc1C(F)(F)F`: the Potency entry is “inactive”. `COc1cnc(OC)n2nc(NS(=O)(=O)c3c(OCC(F)F)cccc3C(F)(F)F)nc12`: the Potency result is “inactive”. Still for that read-out and setting: in the case of `CCN(CC)Cc1nccn1-c1ccc([N+](=O)[O-])cc1C(=O)c1ccccc1Cl` it was “inactive”. Still for that read-out and setting: the value for `[C-]1=CC=CC1.[Cl][Zr+2][Cl].c1cc[cH-]c1` was “inactive”. Take `O=S(=O)(O)F`: the Potency result is “inactive”. Still for that read-out and setting: in the case of `CSC(C)(C)/C=N/O` it was “inactive”; in that of `CC(Cl)CCl` (configuration not stated), “inactive”. Same read-out and setting: in the case of `Cc1ccc(C)c2ccccc12` it was “inactive”; in that of `[O-][Cl+3]([O-])([O-])O`, “inactive”; in that of `COC(=O)c1ccccc1S(=O)(=O)NC(=O)Nc1nc(C)nc(OC)n1`, “inactive”. The same measure, in the same setting: in the case of `CC1CN1` (configuration not stated) it was “inactive”; in that of `c1cc[n+]2c(c1)-c1cccc[n+]1CC2`, “inactive”; in that of `CCN(CC)CCN1C(=O)CN=C(c2ccccc2F)c2cc(Cl)ccc21`, “inactive”. For the compound `ClCBr`, the Potency entry was “inactive”.

Take `CC(C)C(Br)C(=O)NC(N)=O` (configuration not stated): the Potency entry is “inactive”. Still for that read-out and setting: in the case of `CC(C)NCC(O)c1ccccc1Cl` (configuration not stated) it was “inactive”; in that of `NC1CCC(CC2CCC(N)CC2)CC1` (configuration not stated), “inactive”; in that of `C=Cc1cccc(CCl)c1`, “inactive”.
